# BCLXL inh – inhibitors of human Bcl-xL, primary screen, biochemical, fluorescence polarization, HTS; AID 2129, 2009; GST-Bcl-xL / FITC-Bim BH3 peptide fluorescence polarization; inhibition, % at 10.9 µM; 0.7% of 320,000 active;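 active = inhibition above the mean of all tested compounds plus 3 SD, cutoff set per campaign, cut at about 30% in these data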;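 also: 0% = DMSO wells and 100% = unlabeled Bim-BH3 peptide competitor; inhibitors lower millipolarization by displacing the labeled peptide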
# MCL1-BIM inh – inhibitors of MCL1 binding to BIM-BH3, primary screen, biochemical, fluorescence polarization. Induced myeloid leukemia cell differentiation protein Mcl-1 (Homo sapiens), Q07820. GST-MCL1 / FITC-Bim-BH3 fluorescence polarization. inhibition, % at 10.9 µM. 0.68% of 320,000 active. AID 2057, 2009;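 active = inhibition above the mean inhibition of all tested compounds plus 3 SD, set per campaign, cut at about 40% in these data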;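 also: 0% = DMSO wells and 100% = unlabeled Bim-BH3 peptide control; higher means more loss of mP so more displacement of Bim peptide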
# Target sequence (Q07820 whole entry, looked up): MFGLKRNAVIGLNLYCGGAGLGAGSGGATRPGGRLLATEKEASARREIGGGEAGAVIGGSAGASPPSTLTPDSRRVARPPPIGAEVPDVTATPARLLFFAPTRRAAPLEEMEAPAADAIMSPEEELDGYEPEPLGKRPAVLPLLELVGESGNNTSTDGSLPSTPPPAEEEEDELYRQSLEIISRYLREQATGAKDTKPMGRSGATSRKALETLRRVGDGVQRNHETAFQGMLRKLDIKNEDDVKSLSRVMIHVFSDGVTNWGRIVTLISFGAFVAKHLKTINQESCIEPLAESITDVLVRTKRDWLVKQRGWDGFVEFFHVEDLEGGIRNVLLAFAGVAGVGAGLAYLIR
# MEX-5 binding – MEX-5 zinc finger RNA-binding disruptors – biochemical, C. elegans, fluorescence polarization, MLPCN library, primary screen | Zinc finger protein mex-5 (Caenorhabditis elegans), Q9XUB2 | MEX-5/FITC-TCR2 RNA binding; hits give low values | activity score (negative = inhibition of binding), % at 10 µM | 0.38% of 300,000 active;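 active = inhibition past about -25% in most replicates, and total fluorescence under double the plate's negative control median, limit read from the data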;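 also: 0% = DMSO and -100% = 5 µM competing unlabeled TCR2 RNA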
# GLD-1 TGE inh – GLD-1/TGE RNA complex disruptors, primary screen, biochemical, fluorescence polarization | Female germline-specific tumor suppressor gld-1 (Caenorhabditis elegans), Q17339 | purified GLD-1 + fluorescein TGE RNA | inhibition, % at 5.96 µM | 0.44% of 320,000 active;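 active = percent inhibition above a per-plate cutoff, the plate mean of test compounds plus 3 SD, cut at about 30% in these data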;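 also: 0% = DMSO wells with GLD-1 and probe and 100% = wells lacking GLD-1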
# E coli Lon inh – inhibitors of E. coli Lon protease, primary screen, biochemical, fluorescence polarization; P0A9M0; 0.42% of 360,000 active; inhibition, % at 7.94 µM; AID 602123, 2011; purified E. coli Lon protease; in the data active = inhibition above about 13%, passing the limit was not always enough;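 also: 0% = enzyme with probe and DMSO and 100% = no enzyme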
# EBV gp42 block – Epstein-Barr virus gp42 inhibitors, primary screen, biochemical, uHTS, fluorescence polarization | AID 1085, 2008 | inhibition, % (tested at 21.74 µM) | Glycoprotein 42 (Epstein-Barr virus (strain AG876)), Q1HVG2 | Fluorescence polarization binding assay, mP read-out | 0.42% of 220,000 active; in the data active = inhibition above about 50%
# Target sequence (Q1HVG2 whole entry, looked up): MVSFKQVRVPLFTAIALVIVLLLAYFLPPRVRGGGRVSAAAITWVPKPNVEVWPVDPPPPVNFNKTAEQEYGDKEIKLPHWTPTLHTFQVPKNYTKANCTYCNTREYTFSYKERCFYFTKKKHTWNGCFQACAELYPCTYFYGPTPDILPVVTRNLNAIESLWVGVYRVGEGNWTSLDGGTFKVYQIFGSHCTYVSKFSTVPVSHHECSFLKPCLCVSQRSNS
# eLon confirm – E. coli Lon protease inhibitor retest, confirmation, biochemical, fluorescence polarization; shares compounds with E coli Lon inh; purified E. coli Lon; inhibition, % at 7.94 µM; 31% of 1,400 active; AID 602230, 2012; in the data active = inhibition above about 16%;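 also: 0% = enzyme with probe and DMSO and 100% = no enzyme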
# The depositor's hits bear a star; . = not tested or not shown; + = active, no number. Shown are actives, neighbours in structure and some others; about 1.5% of the full set was active somewhere.
SMILES,BCLXL inh,MCL1-BIM inh,MEX-5 binding,GLD-1 TGE inh,E coli Lon inh,EBV gp42 block,eLon confirm
Cc1nn(C)c(C)c1S(=O)(=O)N(CC(=O)NCCCN1CCC(C)CC1)c1ccc(C(C)C)cc1,0.0,-4.2,0.8,6.7,-4.2,.,.
COc1ccc(S(=O)(=O)c2c(O)c3ccc(C(=O)Nc4ccccc4Cl)cc3[nH]c2=O)cc1,14.8,3.9,-6.0,-4.7,24.8*,.,9.5
O=C(c1ccc2c(c1)CCN2S(=O)(=O)c1ccccc1)N1CCN(c2ccccc2F)CC1,1.5,28.9,2.0,1.4,18.2*,.,3.9
CCOc1ccc(N=Cc2ccc(N(C)C)cc2)c(O)c1,.,.,.,.,125.7*,.,78.2*
CC(=O)Nc1ccc(NC(=O)C(C)OC(=O)c2ccc(S(=O)(=O)N3CCCCC3)cc2)cc1 (stereo not drawn),.,.,.,0.7,67.1*,.,4.8
C=CCN(Cc1ccc(Br)s1)C(=O)c1ccc(OCc2c(C)noc2C)cc1,.,.,.,.,-7.5,.,.
COc1ccc(Cl)cc1S(=O)(=O)n1ccnc1C(C)C,4.9,-1.0,1.6,-0.1,16.9*,-0.7,2.4
Cc1ccc2cccnc2c1NC(=S)NC(=O)c1ccccc1,2.8,4.8,-0.7,4.9,19.2*,-18.4,1.8
O=C(Nc1ccccc1Cl)c1ccccc1CC(O)(c1ccccc1)c1ccccc1,.,.,.,.,1.8,.,.
COc1cccc(/C=C/C(=O)c2ccc3c(c2)OCCO3)c1OC,5.2,1.8,0.1,0.1,20.1*,.,9.0
CC(c1cccnc1)N(CCN(C)C)C(=O)Nc1ccc(Cl)cc1 (stereo not drawn),-0.3,1.9,0.2,-0.7,14.6*,-16.8,-2.0
CC1CCc2sc(C(=O)N(C)CC(=O)Nc3cccc(F)c3)cc2C1 (stereo not drawn),-10.3,-16.9,0.5,0.4,16.1*,.,-3.7
CC1=C/C(=C(/c2ccc(O)c(C)c2)c2ccccc2S(=O)(=O)O)C=CC1=O,12.3,6.2,.,5.8,-12.7,.,.
Cc1cc2cc(CNC(=O)c3ccc(C)c([N+](=O)[O-])c3)ccc2[nH]1,5.7,2.4,-1.1,2.0,21.5*,6.8,5.7
CC(=O)Nc1ccc2nc(CN3CCC(CO)(CCc4ccccc4)CC3)ccc2c1,-2.0,-1.9,5.4,0.4,-12.0,-3.7,.
O=C(Nc1cccc(O)c1)C1CCCN1C(=O)OCc1ccccc1 (stereo not drawn),0.8,-4.0,-0.3,-2.0,17.8*,-3.4,-9.9
Cc1ccc(-c2nnc(N3CCN(C(=O)Cn4c(=O)n(C)c5ccccc54)CC3)c3ccccc23)cc1,4.5,8.1,0.5,-0.5,23.9*,-5.5,1.9
O=S(=O)(Nc1ncccn1)c1ccc(NC(=S)Nc2ccccc2)cc1,0.2,11.2,-0.8,-5.1,8.9,.,.
CCC(NC(=O)Nc1ccc(O)cc1)(C(F)(F)F)C(F)(F)F,10.1,13.7,.,10.8,15.6*,-14.7,11.2
COc1ccc(N2CCN(CC(O)COCCOc3ccc(Br)cc3)CC2)cc1 (stereo not drawn),3.2,4.5,3.3,3.2,-20.4,3.7,.
O=C(COC(=O)c1ccccc1C(=O)N1CCN(c2ccccc2)CC1)Nc1ccc(F)cc1,53.8*,48.6*,-3.3,36.8*,21.7*,6.3,7.1
COc1ccc(N2CCN(CC(=O)N3c4ccccc4CC3C)CC2)cc1 (stereo not drawn),3.1,-1.6,-2.3,2.7,18.1*,.,-3.7
CCOc1c2ccccc2nn1CCOC,0.9,-3.9,.,-3.9,-14.2,.,.
CCN(CC)c1ccc(C=Nc2cc(C)ccc2C)c(O)c1,-4.3,-1.3,-0.3,6.0,-4.7,-3.4,.
COCCN(C(=O)C1=COCCO1)c1c(N)n(Cc2ccccc2)c(=O)[nH]c1=O,9.5,4.8,-4.5,8.2,28.0*,.,7.3
SMILES,BCLXL inh,MCL1-BIM inh,MEX-5 binding,GLD-1 TGE inh,E coli Lon inh,EBV gp42 block,eLon confirm
CCN(CC)c1ccc2nc3c4ccccc4c(=O)cc-3oc2c1,.,.,0.6,.,.,.,.
Cc1nn(-c2ccc(F)cc2F)c2c1-c1nc(N3CCCC3)ncc1CC2,-4.5,-11.6,-1.3,6.6,16.2*,-15.0,6.3
COc1cccc(CN2CC(C(=O)N(C)Cc3nc4ccc(F)cc4[nH]3)CCC2=O)c1 (stereo not drawn),1.1,-5.7,0.6,1.9,69.3*,.,-18.9
OCCN1CCN(CC(O)COCCOc2ccc(Br)cc2)CC1 (stereo not drawn),6.4,5.0,3.0,2.2,69.0*,3.4,-1.7
CSC1=NC(=O)/C(=C/c2ccc(SC)cc2)S1,3.8,-6.9,-4.2,-4.7,24.6*,-44.6,-3.6
CC12CCCCN1CCCc1c2[nH]c2ccccc12 (stereo not drawn),23.8,23.6,-7.4,10.9,22.4*,14.2,-1.7
CCCS(=O)(=O)NC(=O)C1(C)CCCN(C(=O)Cc2ccc3ccccc3c2)C1 (stereo not drawn),.,.,.,.,-6.6,.,.
C=CC(C)N1C(=O)S/C(=C\c2ccc(N3CCOCC3)cc2C)C1=O (stereo not drawn),3.0,0.2,-1.4,-14.8,-21.7,-33.2,.
O=C(O)c1ccc(CN2C(=O)CSC2=S)cc1,26.5,31.6,0.2,-0.9,15.8*,-1.0,-7.0
CCOc1cc(/C=C2/NC(=O)N(CC(=O)OC)C2=O)ccc1O,1.5,-0.2,-0.4,-3.8,-11.6,-1.1,.
Cc1nn(-c2ccccc2)c(C)c1C(=O)OCc1ccc(C#N)cc1,1.8,-1.6,1.3,6.5,-1.4,.,.
CN(Cc1ccccc1)C(=O)CN1C(=O)c2ccc([N+](=O)[O-])cc2C1=O,-0.9,-2.4,0.9,-3.2,18.5*,.,-1.3
CN(C)CCNc1ccc2ncn3c4ccc(O)cc4c(=O)c1c23,.,.,.,.,+,.,+
COC(=O)c1cc2ccccn2c2c(C(=O)OC)c(C(=O)OC)cc1-2,21.3,20.9,-0.3,7.2,-0.4,-10.1,.
CCN(CC)c1ccc(C=Nc2cccnc2Cl)c(O)c1,43.6*,50.8*,-3.8,28.0,16.2*,.,-1.3
COc1ccc(NC(=O)Nc2sc(NS(=O)(=O)c3ccccc3)nc2C)cc1,9.3,22.1,1.3,-3.0,14.4*,-6.2,-3.2
NS(=O)(=O)c1ccc(NS(=O)(=O)c2ccc(C3CNC(=O)C3)cc2)cc1 (stereo not drawn),2.5,2.2,-1.7,7.4,19.1*,.,6.7
CCc1sc(C(=O)NNC(=O)c2cncc(Br)c2)cc1C,.,.,.,2.0,5.7,.,.
CC1(C)CC(=O)C(C(c2ccc(F)cc2)C2C(=O)CC(C)(C)CC2=O)C(=O)C1,-1.8,0.9,-2.1,6.1,4.7,-1.8,.

# Screening results (PubChem)
